Experimental data reported in PubChem BioAssay (NCATS).
Records with an inconclusive call do not appear. Calls of active or inactive are those of the source. Unless noted, calls follow the shape of the dose curve; as a rule, active = well fitted cell-killing curve with a large enough effect; inconclusive = small, poorly fitted or top-dose-only effect; inactive = flat fitted curve, though single readings scatter.

Key:
[1] = Cell Viability - LYMP2-025 (AID 976);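 also: series mostly up to about 92 µM; plate controls were DMSO only for no effect and tetraoctylammonium bromide control for full effect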
Procedure, shortened: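 Seed 2500 LYMP2-025 cells/well; 5 hr at 37 C; add compound; 24 hr at 37 C; add CellTiter-Glo; 30 min RT; read luminescence. AC50 from Hill-modelled concentration-response.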

[2] = Cell Viability - LYMP2-002 (AID 977);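 also: series mostly up to about 92 µM; plate controls were DMSO only for no effect and 92 µM tetraoctylammonium bromide for full effect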
Procedure, shortened: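 Luminescent ATP readout (CellTiter-Glo, 30 min room temperature) after 24 h compound exposure at 37 C of a human lymphoblastoid line, 2500 cells/well. AC50 values derived by standard Hill fitting of qHTS concentration-response data.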

[3] = Cell Viability - LYMP2-006 (AID 978); also: series mostly up to about 92 µM; % is scaled to controls: 0 for no effect and ±100 for the full control effect; nearly all actives have a fitted effect of over 60% in size
Procedure, shortened: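 Cells are seeded at 2500 per well and rested 5 hr at 37 C. Compounds are added across a concentration series for 24 hr at 37 C, after which ATP is quantified by luciferase luminescence.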

[4] = Cell Viability - LYMP2-007 (AID 979);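 also: cells exposed to compound for 24 h before reading; 0% = DMSO only and the negative end = 92 µM tetraoctylammonium bromide; nearly all actives have a fitted effect of over 60% in size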
Procedure, shortened: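 Luminescent ATP signal (CellTiter-Glo) serves as the viability read-out after 24 hr compound treatment of lymphoblastoid cells in complete medium at 37 C. Concentration-response data were fitted to the Hill equation to give AC50 values.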

[5] = Cell Viability - LYMP2-008 (AID 980); also: % is scaled to controls: 0 for no effect and ±100 for the full control effect; nearly all actives have a fitted effect of over 60% in size
Procedure, shortened: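 qHTS, human lymphoblastoid line, 2500 cells/well; 5 hr preincubation, 24 hr compound, 37 C. CellTiter-Glo ATP luminescence. AC50 via Hill equation. Tetraoctylammonium bromide positive control.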

[6] = Cell Viability - LYMP2-010 (AID 981); also: % is scaled to controls: 0 for no effect and ±100 for the full control effect; nearly all actives have a fitted effect of over 55% in size
Procedure, shortened: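 Luminescent ATP signal (CellTiter-Glo) served as the viability read-out. Cells of the human lymphoblastoid line were treated with compound over a concentration range for 24 hours at 37 C, and AC50 values came from Hill-equation modeling.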

[7] = Cell Viability - LYMP2-012 (AID 982);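 also: cellular ATP by luciferase luminescence where a drop means cytotoxicity; cells exposed to compound for one day before reading; 0% = DMSO only and full loss = 92 µM tetraoctylammonium bromide; nearly all actives have a fitted effect of over 55% in size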
[8] = Cell Viability - LYMP2-014 (AID 983);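 also: series mostly up to about 92 µM; plate controls were DMSO only for no effect and 92 µM tetraoctylammonium bromide for full effect; nearly all actives have a fitted effect of over 50% in size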
Procedure, shortened: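 Luminescent ATP signal (CellTiter-Glo, 30 min at room temperature) serves as the viability read-out after 24 hr compound exposure at 37 C. Cells were seeded at 2500 per well and settled 5 hr beforehand.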

[9] = Cell Viability - LYMP2-018 (AID 985);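 also: plate controls were DMSO only for no effect and tetraoctylammonium bromide at 92 µM for full effect; nearly all actives have a fitted effect of over 50% in size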
Procedure, shortened: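 Luminescent ATP signal (CellTiter-Glo, read after 30 min at room temperature) reports viable cells after 24 hr compound treatment at 37 C. Concentration-response data were fitted to the standard Hill equation for AC50.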

[10] = Cell Viability - LYMP2-020 (AID 986);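 also: series mostly up to about 92 µM; plate controls were DMSO only for no effect and tetraoctylammonium bromide at 92 µM for full effect; nearly all actives have a fitted effect of over 55% in size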
Procedure, shortened: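 Luminescent ATP signal (CellTiter-Glo, 30 min at room temperature) is the read-out after 24 h compound treatment of lymphoblastoid cells at 37 C. AC50 values come from Hill-equation fits across concentrations.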

[11] = Cell Viability - LYMP2-024 (AID 988);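 also: plate controls were DMSO only for no effect and 92 µM tetraoctylammonium bromide for full effect; nearly all actives have a fitted effect of over 60% in size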
Procedure, shortened: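 Steps: seed 2500 cells/well, 5 hr 37 C; add compound, 24 hr 37 C; add CellTiter-Glo, 30 min room temperature; read luminescence. AC50 derived by Hill modelling of concentration-dependent ATP loss.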

[12] = Cell Viability - LYMP2-026 (AID 989); also: % is scaled to controls: 0 for no effect and ±100 for the full control effect; nearly all actives have a fitted effect of over 50% in size
Procedure, shortened: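 Luminescent ATP signal (CellTiter-Glo, 30 min room temperature) measures viable lymphoblastoid cells after 24 hr compound treatment at 37 C. Decreased ATP reflects acute toxicity; AC50 values come from Hill-equation modeling.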

[13] = Cell Viability - LYMP1-002 - Assay at 24 hr (AID 993); also: % is scaled to controls: 0 for no effect and ±100 for the full control effect
Procedure, shortened: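 Cells plated 2500/well, 5 hr 37 C; compounds added, 24 hr 37 C; CellTiter-Glo added, 30 min RT; luminescence read. Tetraoctylammonium bromide positive control. Hill-equation AC50.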

[14] = Cell Viability - LYMP1-002 - Assay at 40 hr (AID 994)
Procedure, shortened: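 Luminescent ATP signal served as the viability readout, with decreases taken as toxicity. Cells were treated with compounds across a concentration range for 40 hours at 37 C, and AC50 values came from standard Hill modeling.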

[15] = qHTS Assay for Identification of Small Molecule Inducers of Hypoxia Response (AID 2120; active = well fitted curve in the direction sought with a large enough effect in the signal ratio, with a control signal flat, not every such curve was filed as active; the % refers to the signal ratio; also: 0% is about no effect)
Procedure, shortened: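 ME-180 HRE-bla cells plated in Opti-MEM/0.5% dialyzed FBS, rested 4-5 h, then dosed with compound titrations by pin tool. After 17 h at 37 degrees C, CCF4 dye loaded 2.5 h at RT; 460/530 nm ratio gave %Activity and AC50.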

[16] = target: Estrogen receptor (Homo sapiens) (UniProt P03372); experiment: qHTS assay for small molecule antagonists of estrogen receptor alpha signaling (AID 588513; active = well fitted curve in the direction sought with a large enough effect in the signal ratio, with a control signal flat, not every such curve was filed as active; the % refers to the signal ratio; also: % is scaled to controls: 0 for no effect and ±100 for the full control effect)
Procedure, shortened: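 Fluorescence from CCF4 substrate after 2 h at room temperature gave reporter activity; cells had been exposed to compound and 0.5nM 17-beta-estradiol for 18 h at 37 C. Hill-equation fitting yielded IC50 and maximal response.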

[17] = Cell Viability - LYMP2-016 (AID 984); also: % is scaled to controls: 0 for no effect and ±100 for the full control effect; nearly all actives have a fitted effect of over 55% in size
Procedure, shortened: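 Cells were seeded at 2500 per well and rested 5 hr before a 24 hr compound exposure at 37 C. Viability was then gauged as cellular ATP by luciferase luminescence, with AC50 values fitted to the Hill equation.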

[18] = Cell Viability - LYMP2-022 (AID 987)
Procedure, shortened: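 qHTS: human lymphoblastoid cells 2500/well; 5 hr 37 C; cpd added; 24 hr 37 C; CellTiter-Glo, 30 min RT; luminescence. AC50 via Hill fit; tetraoctylammonium bromide positive ctrl.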

[19] = target: Estrogen receptor (Homo sapiens) (UniProt P03372); experiment: qHTS assay for small molecule agonists of estrogen receptor alpha signaling (AID 588514; calls by dose curve;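 also: 0% = vehicle only and 100% = reference agonist; nearly all actives have a fitted effect of over 70% in size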)
Procedure, shortened: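 Cells were plated at 5000/well, incubated 4 hrs at 37 C, dosed with compound titration series, incubated 18 hrs at 37 C, loaded with CCF4 dye for 2 hrs at RT, then fluorescence was read.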

[20] = target: Androgen receptor (Homo sapiens) (UniProt P10275); experiment: qHTS assay for small molecule agonists of androgen receptor signaling (AID 588515; active = well fitted curve in the direction sought with a large enough effect in the signal ratio, with a control signal flat; the % refers to the signal ratio; also: % is scaled to controls: 0 for no effect and ±100 for the full control effect); conditions: AR-UAS-bla HEK293, beta-lactamase ratio, agonist 16 h; stronger effect = higher value
Procedure, shortened: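 EC50 and efficacy came from Hill fits of titrations (up to 92 uM) normalized to 30 nM R1881 as 100% and DMSO as 0%. Compound exposure was 16 h at 37 C on AR-UAS-bla HEK293 cells, with a 405/460/530 nm CCF4 fluorescence read.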

Sequence of Estrogen receptor (Homo sapiens) (P03372 whole entry, looked up): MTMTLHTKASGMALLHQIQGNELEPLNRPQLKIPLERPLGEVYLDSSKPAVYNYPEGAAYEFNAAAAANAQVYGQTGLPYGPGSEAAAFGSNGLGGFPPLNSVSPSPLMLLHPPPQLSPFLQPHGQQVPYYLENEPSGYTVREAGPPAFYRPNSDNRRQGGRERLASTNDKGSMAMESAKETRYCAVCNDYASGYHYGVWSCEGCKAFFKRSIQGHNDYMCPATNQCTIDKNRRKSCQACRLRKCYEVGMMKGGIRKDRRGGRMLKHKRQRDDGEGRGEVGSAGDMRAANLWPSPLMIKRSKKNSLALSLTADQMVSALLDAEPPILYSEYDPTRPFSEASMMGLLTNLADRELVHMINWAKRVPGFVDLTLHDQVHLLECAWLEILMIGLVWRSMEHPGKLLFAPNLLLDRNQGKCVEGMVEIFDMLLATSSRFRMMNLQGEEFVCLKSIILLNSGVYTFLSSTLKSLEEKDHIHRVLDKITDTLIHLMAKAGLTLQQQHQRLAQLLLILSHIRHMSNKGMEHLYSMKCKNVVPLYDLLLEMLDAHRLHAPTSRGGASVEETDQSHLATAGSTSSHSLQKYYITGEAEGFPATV
Sequence of Androgen receptor (Homo sapiens) (P10275 whole entry, looked up): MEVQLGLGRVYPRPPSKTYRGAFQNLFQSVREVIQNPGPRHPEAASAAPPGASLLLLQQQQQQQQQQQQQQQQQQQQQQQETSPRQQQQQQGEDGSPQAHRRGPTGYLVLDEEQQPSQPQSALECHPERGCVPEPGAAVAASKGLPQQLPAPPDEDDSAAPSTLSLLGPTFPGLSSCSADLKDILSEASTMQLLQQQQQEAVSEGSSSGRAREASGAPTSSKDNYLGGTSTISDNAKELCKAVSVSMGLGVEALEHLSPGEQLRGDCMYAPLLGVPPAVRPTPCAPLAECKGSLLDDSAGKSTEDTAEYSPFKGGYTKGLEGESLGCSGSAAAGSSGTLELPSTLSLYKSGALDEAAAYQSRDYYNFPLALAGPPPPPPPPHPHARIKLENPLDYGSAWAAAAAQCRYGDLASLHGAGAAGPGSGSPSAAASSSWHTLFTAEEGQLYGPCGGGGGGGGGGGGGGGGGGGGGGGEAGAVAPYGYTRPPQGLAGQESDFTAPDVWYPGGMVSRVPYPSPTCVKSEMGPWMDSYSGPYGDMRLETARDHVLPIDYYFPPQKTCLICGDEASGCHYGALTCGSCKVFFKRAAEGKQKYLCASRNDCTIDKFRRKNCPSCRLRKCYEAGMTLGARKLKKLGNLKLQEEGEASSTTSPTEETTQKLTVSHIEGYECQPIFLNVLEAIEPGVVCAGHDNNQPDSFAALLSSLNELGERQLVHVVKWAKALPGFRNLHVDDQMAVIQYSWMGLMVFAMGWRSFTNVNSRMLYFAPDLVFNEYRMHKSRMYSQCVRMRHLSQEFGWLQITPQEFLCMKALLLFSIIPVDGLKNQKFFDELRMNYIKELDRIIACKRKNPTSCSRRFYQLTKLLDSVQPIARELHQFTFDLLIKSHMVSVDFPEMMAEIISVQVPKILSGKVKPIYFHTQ

CCCCCCCCCCCCC1CO1 (centres undefined)
inactive: Potency [1] | Potency [2] | Potency [3] | Potency [4] | Potency [5] | Potency [6] | Potency [7] | Potency [8] | Potency [9] | Potency [10] | Potency [11] | outcome [12] | Potency [13] | Potency [14] | outcome [15] | outcome [16]

CC#N
inactive: Potency [1] | Potency [2] | Potency [3] | Potency [4] | Potency [5] | Potency [6] | Potency [7] | Potency [8] | Potency [17] | Potency [9] | Potency [10] | Potency [18] | Potency [11] | outcome [12] | Potency [13] | Potency [14] | outcome [15] | outcome [16]

CCN(CC)c1cccc(O)c1
inactive: Potency [1] | Potency [2] | Potency [3] | Potency [4] | Potency [6] | Potency [7] | Potency [8] | Potency [17] | Potency [9] | Potency [10] | outcome [12] | Potency [13] | Potency [14] | outcome [15] | outcome [16]

Nc1cc(Cl)c(N)c(Cl)c1
inactive: Potency [1] | Potency [2] | Potency [3] | Potency [4] | Potency [5] | Potency [6] | Potency [7] | Potency [8] | Potency [17] | Potency [10] | Potency [18] | Potency [11] | outcome [12] | Potency [13] | outcome [15] | outcome [16]

Nc1ccc([N+](=O)[O-])c(N)c1
inactive: Potency [1] | Potency [2] | Potency [3] | Potency [4] | Potency [6] | Potency [7] | Potency [8] | Potency [17] | Potency [9] | Potency [10] | Potency [18] | Potency [11] | outcome [12] | Potency [13] | Potency [14] | outcome [15] | outcome [16]

Cc1cscn1
inactive: Potency [1] | Potency [2] | Potency [3] | Potency [5] | Potency [6] | Potency [7] | Potency [8] | Potency [17] | Potency [9] | Potency [10] | Potency [18] | Potency [11] | outcome [12] | Potency [13] | Potency [14] | outcome [15] | outcome [16]

Cc1cccc2sc(N)nc12
inactive: Potency [1] | Potency [2] | Potency [3] | Potency [4] | Potency [5] | Potency [6] | Potency [8] | Potency [17] | Potency [9] | Potency [10] | Potency [18] | Potency [11] | outcome [12] | Potency [13] | Potency [14] | outcome [15] | outcome [16]

C1CCC2OC2C1 (centres undefined)
inactive: Potency [1] | Potency [2] | Potency [3] | Potency [4] | Potency [5] | Potency [6] | Potency [7] | Potency [8] | Potency [10] | Potency [18] | Potency [11] | outcome [12] | Potency [13] | Potency [14] | outcome [15] | Potency [19] | activation [20] -3.32%

CC(CCl)OC(C)CCl (centres undefined)
inactive: Potency [1] | Potency [2] | Potency [3] | Potency [4] | Potency [5] | Potency [6] | Potency [7] | Potency [8] | Potency [17] | Potency [9] | Potency [10] | Potency [18] | Potency [11] | outcome [12] | Potency [13] | Potency [14] | outcome [15] | outcome [16]

C=CCCC
inactive: Potency [1] | Potency [2] | Potency [3] | Potency [4] | Potency [5] | Potency [6] | Potency [7] | Potency [8] | Potency [17] | Potency [9] | Potency [10] | Potency [18] | Potency [11] | outcome [12] | Potency [14] | outcome [15] | outcome [16]

O=C1CCCCC1
inactive: Potency [1] | Potency [2] | Potency [3] | Potency [4] | Potency [5] | Potency [6] | Potency [7] | Potency [8] | Potency [17] | Potency [9] | Potency [10] | Potency [18] | Potency [11] | outcome [12] | Potency [13] | Potency [14] | outcome [15] | Potency [19] | activation [20] 14.6%

Cc1ccc2oc(=O)ccc2c1
inactive: Potency [1] | Potency [2] | Potency [3] | Potency [4] | Potency [7] | Potency [8] | Potency [17] | Potency [9] | Potency [10] | Potency [18] | Potency [11] | outcome [12] | Potency [13] | outcome [15] | outcome [16]

Cc1ccc(C#N)cc1
inactive: Potency [1] | Potency [2] | Potency [3] | Potency [4] | Potency [5] | Potency [6] | Potency [7] | Potency [8] | Potency [17] | Potency [10] | Potency [18] | Potency [11] | outcome [12] | Potency [13] | Potency [14] | outcome [15] | outcome [16]
